Compounds with a hit are over-represented: about 4.6% of the library has one in this group of screens.
D1 antag = Antagonist of Human D 1 Dopamine Receptor: qHTS | D(1A) dopamine receptor (Homo sapiens), P21728 | HEK293 TREx D1 cells, calcium flux, dopamine EC80; active compounds read low | activity change, negative = inhibition, % at 10 µM | hit rate 3.2% among 360,000 | AID 504652, 2011; in the data active means activity change below about -30%; further: on the % scale 0 is the no-effect control and ±100 the full control effect
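Tetracycline-induced HEK293 Trex D1 cells, force-coupled to calcium, dye-loaded; compounds added and read 180 s, then EC80 dopamine added and calcium flux tracked kinetically another 180 s.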
D1 PAM = Potentiators of Human D1 Dopamine Receptor: qHTS; D(1A) dopamine receptor (Homo sapiens), P21728; hit rate 0.036% among 360,000; potentiation, % at 10 µM; AID 504651, 2011; HEK293 TREx D1 cells, calcium flux, dopamine EC20 potentiation; in the data active means potentiation above about 30%; further: 0% is about no effect
D1 ag = Allosteric Agonists of the Human D1 Dopamine Receptor: qHTS; D(1A) dopamine receptor (Homo sapiens), P21728; hit rate 1% among 360,000; HEK293 T-REx D1 cells, calcium flux, agonist mode; activation, % at 2 µM; further: 0% is about no effect
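Tetracycline-induced HEK293 TREx D1 cells, force-coupled to calcium signalling, were dye-loaded with a no-wash calcium kit. Compound was pin-added after a 10 s baseline. Fluorescence was read kinetically at 1 cycle/s for 180 s, with calcium rises flagged as agonism.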
TRHR enhancer = qHTS for Small Molecule Agonists and Allosteric Enhancers of Human TRH Receptor: Primary Screen for Enhancers; TRHR cells, fluo-8 calcium fluorescence, EC20 TRH enhancement; Thyrotropin-releasing hormone receptor (Homo sapiens), P34981; enhancement, % at 2 µM; hit rate 0.66% among 360,000; in the data active means enhancement above about 30%; further: 0% is about no effect
Target sequence (P34981 whole entry, looked up): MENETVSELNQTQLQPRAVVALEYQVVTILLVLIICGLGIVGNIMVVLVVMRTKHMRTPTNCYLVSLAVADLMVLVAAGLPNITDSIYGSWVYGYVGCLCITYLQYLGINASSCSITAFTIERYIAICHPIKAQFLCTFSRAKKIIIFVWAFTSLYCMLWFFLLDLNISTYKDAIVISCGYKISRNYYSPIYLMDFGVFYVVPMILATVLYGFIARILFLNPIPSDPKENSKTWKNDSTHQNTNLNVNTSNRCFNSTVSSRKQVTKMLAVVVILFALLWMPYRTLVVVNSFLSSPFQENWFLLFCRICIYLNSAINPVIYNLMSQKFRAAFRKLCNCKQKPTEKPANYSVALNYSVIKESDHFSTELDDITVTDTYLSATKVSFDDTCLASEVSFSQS
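Enhancer read-out: after compound pinning and an initial kinetic agonist-mode read, an EC20 of TRH (10 nM final) was injected and fluo-8 calcium signal (Ex 480/Em 530) followed at 1 s/cycle for 100 cycles in TRHR-expressing cells.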
TRHR agonist = qHTS for Small Molecule Agonists and Allosteric Enhancers of Human TRH Receptor: Primary Screen for Agonists. TRHR cells, calcium flux fluo-8, FDSS agonist mode. hit rate 0.18% among 360,000. activation, % at 2 µM. AID 493084, 2011. Thyrotropin-releasing hormone receptor (Homo sapiens), P34981; further: 0% is about no effect
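TRHR-expressing cells loaded with fluo-8 calcium dye; 23 nL library compound pin-transferred, kinetic FDSS fluorescence (Ex 480/Em 530) recorded about 180 s for agonist-induced calcium release, before a 10 nM TRH EC20 addition for potentiator mode.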
* hit, by the source's call; . = not tested or not shown. Unless noted, no stated cut-off is given here; in the data, active means activation above about 30%; inactive means the rest.

SMILES | D1 antag | D1 PAM | D1 ag | TRHR enhancer | TRHR agonist
CCOc1ccc(/C=C/c2nc(C#N)c(N(C)C)o2)cc1 | 1 | 0 | 2 | -9 | -2
CCOC(=O)C1(Cc2cccc(Cl)c2)CCCN(C(=O)c2cn[nH]c2)C1 (configuration not stated) | -1 | -1 | 0 | 15 | -2
CCN(CC)c1ccc(NC(=O)CCS(=O)(=O)c2cc3c(cc2Cl)NC(=O)CO3)c(C)c1 | 7 | -2 | 5 | -1 | 1
N#Cc1ccccc1NC(=O)CSc1nnc(N)s1 | -2 | -2 | 1 | 3 | 1
COc1ccc(/C=C2\SC(c3ccc(C)cc3)=NC2=O)cc1OC | -6 | -5 | 53* | -2 | 14
CCCCNC(=S)N=Nc1c(O)[nH]c2ccccc12 | -31* | -11 | 0 | 3 | 0
Cc1cc(NC(=O)c2ccc(-c3ccc(F)c(Cl)c3)o2)no1 | 4 | -3 | 2 | -3 | 0
COC(=O)/C=C(\C)N=Nc1c(O)[nH]c2ccccc12 | 26 | -4 | 144* | -6 | 8
CC(c1ccccc1C(O)(c1ccccc1)c1ccccc1)N(C)C (configuration not stated) | -39* | -3 | 100* | -4 | 11
CC(C)OC(=O)CSc1ncnc2c1cnn2Cc1ccccc1 | -11 | -9 | 4 | 10 | -1
Cc1cccc(N2C(=O)c3cccc4c(N(C)CCO)ccc(c34)C2=O)c1 | -3 | 0 | 200* | -4 | -1
COc1ccc(CCNCc2ccccc2N2CCCC2)cc1 | 10 | 2 | 1 | -5 | -1
COc1cccc(NS(=O)(=O)c2ccc3[nH]cc(C(=O)N(C)C4CCCCC4)c(=O)c3c2)c1 | 5 | -3 | 0 | -5 | 0
CC(=O)c1cnn(-c2c(Cl)cc(Cl)cc2Cl)c1C | 3 | 3 | 2 | 6 | 1
Clc1ncc(CSc2ccccc2)s1 | . | -4 | 1 | 0 | 0
CC1CCN(C(=O)c2cc3c(=O)n(C)c4cc(Cl)ccc4c3s2)CC1 | 3 | 0 | 5 | 12 | -1
COC(=O)CCC(=O)Nc1sc(C)c(C)c1C(N)=O | -41* | -6 | -1 | 3 | 0
CCc1ccc(S(=O)(=O)NCc2ccc(N3CCN(C)CC3)cc2)cc1 | 1 | -2 | 5 | 1 | 0
CC(=O)Nc1cccc(NC(=O)C(=O)c2cn(CC(=O)N3CCCCC3)c3ccccc23)c1 | 3 | -3 | 3 | 0 | 0
CCOc1ccc(OCC)c(S(=O)(=O)N2CCOCC2)c1 | -1 | -4 | 1 | 33* | 0
Cc1ccc(N2C(=O)c3cccc4c(N)ccc(c34)C2=O)c2cccnc12 | -68* | 8 | 334* | 26 | 158*
CCN(CC)c1ccc(NC(=O)c2ccco2)c(C)c1 | -14 | 4 | -2 | 4 | 0
CN(c1ccccc1)S(=O)(=O)c1cccc(NC(=O)CSc2n[nH]c(N)n2)c1 | -45* | -19 | 2 | 1 | -1
Cc1n[nH]c(C)c1S(=O)(=O)N1CCN(S(=O)(=O)c2cccc(F)c2)CC1 | -2 | 1 | 3 | 14 | 0
COc1ccc(CN2CC(C(=O)NCCc3ccccc3)CC2=O)cc1 (configuration not stated) | 22 | 4 | 0 | -1 | 0
O=C(NCc1ccccc1CN1CCCC1)c1ccc(OCc2cscn2)cc1 | -17 | . | 13 | 4 | 1
O=C(COCc1cc(-c2ccc(F)cc2)on1)Nc1cc(Cl)ccc1O | -37* | 1 | 17 | -7 | 1
COc1ccc(-c2cc3onc(-c4c(Cl)cccc4Cl)c3c(=O)n2C)cc1 | -33* | -6 | 7 | 0 | 0
COc1ccc(CNC(=O)C2CCN(c3nc4ccc(C)cc4[nH]3)CC2)cc1 | -1 | 7 | 38* | -2 | 0

High-throughput results as filed in PubChem BioAssay.
